Results as given in PubChem BioAssay AID540333 (Southern Research Specialized Biocontainment Screening …, 2011).
The whole screen tested about 10,000 compounds, of which about 320 (3.2%) were called active. Cut-off read from the data, not from the text of the source: active = CPE inhibition mostly above about 9.1% (no sharp cut-off); inactive = mostly below about 7.2%. The sample as a whole holds a higher share of actives than the screen did.

assay: antivirals protecting cells from dengue CPE – CPE readout, HTS (AID 540333); settings: Dengue virus CPE inhibition in host cells, at 20 µM; stronger effect = higher value

| Compound | CPE inhibition |
| --- | --- |
| Cc1ccc(C(O)(C(=O)NNc2ccc3ccccc3n2)c2ccc(C)cc2)cc1 | inactive |
| O=C1COc2cc(ccc2[N+](=O)[O-])Oc2ccc(cc2Cl)C(=O)CCCCO1 | inactive |
| CC(C)C[C@@H](COc1ccccc1)N1CCN(Cc2ccccc2)CCC1=O | 0.51% (inactive) |
| COC(=O)C1=C(C)N(Cc2ccccc2)C(=O)N[C@H]1c1cccc(F)c1 | 0.125% (inactive) |
| COc1ccc(NC(=O)/C=C/c2ccccc2[N+](=O)[O-])c(OC)c1 | 0.44% (inactive) |
| Cc1nc2ccccc2c(-c2ccccc2)c1CC(=O)O | 0.655% (inactive) |
| O=C1CSC(=S)N1N=C1CCCCCC1 | inactive |
| Cc1ccc(NC(=O)CSC2=NCCN2)cc1 | 0.905% (inactive) |
| CN(CC(=O)Nc1ccc(C#N)cc1)CC(=O)Nc1ccc(N2CCOCC2)cc1 | 0.525% (inactive) |
| CC(=O)NS(=O)(=O)c1cccnc1Nc1cccc(Cl)c1C | 1.49% (inactive) |
| Cn1cnnc1SC1c2cccc3cccc(c23)C1NS(=O)(=O)c1ccccc1 (centres undefined) | 0.485% (inactive) |
| COC(=O)c1ccc(CSc2nnc(NC(=O)C3CC(=O)N(Cc4ccc(C)cc4)C3)s2)cc1 (centres undefined) | 0.19% (inactive) |
| NS(=O)(=O)c1cccc(NC(=O)CSc2ncc(C(F)(F)F)cc2Cl)c1 | 3.56% (inactive) |
| Cc1cccc(C)c1-n1c(C)cc(/C=N\NC(=O)CC(=O)NC2CCCCC2)c1C | 0.17% (inactive) |
| COCCNC(=S)N/N=C(\C)c1ccc2cc(OC)ccc2c1 | 0.1% (inactive) |
| CCNC(=S)Nc1cc(Cl)ccc1Oc1ccccc1 | 1.55% (inactive) |
| Cc1cccc(C)c1-n1c(SCC(=O)N2CC(=O)Nc3ccccc32)nc2ccccc2c1=O | 1.7% (inactive) |
| CCOC(=O)c1c(NC(NC(C)=O)C(Cl)(Cl)Cl)sc2c1CCCC2 (centres undefined) | 13% (active) |
| CC(=O)N1N=C(c2ccc(Br)cc2)CC1c1cn(C)c2ccccc12 (centres undefined) | 16% (active) |
| O=C(COC(=O)c1cccc(NS(=O)(=O)c2ccc(F)c(F)c2)c1)NC(=O)NC1CCCCC1 | 3.8% (inactive) |

| Compound | CPE inhibition |
| --- | --- |
| O=C(c1cccc(NS(=O)(=O)c2ccc(F)c(F)c2)c1)N1CCN(Cc2ccccc2)CC1 | inactive |
| CCCCNC(=O)c1onc(CSc2cccc(OC)c2)c1C(=O)NCCCC | 20.1% (active) |
| CCCCCCNC(=O)CC(NS(=O)(=O)c1ccc(OC)cc1)C(C)C (centres undefined) | 0.025% (inactive) |
| O=C(O)CCC(=O)Nc1ccccc1C(=O)NCc1ccccc1 | 1.71% (inactive) |
| O=[N+]([O-])c1ccc(-c2nnc(-c3ccccc3)c(NCCCO)n2)cc1 | inactive |
| O=C(CN1CCN(Cc2ccccc2)CC1)Nc1ccc(S(=O)(=O)N2CCOCC2)cc1 | inactive |
| Cc1ccc([N+](=O)[O-])cc1S(=O)(=O)N(C(=O)c1ccncc1)c1ccc2oc3c(c2c1)CCCC3 | 21.1% (active) |
| Fc1cccc2sc(Nc3nc4cc5c(cc4s3)OCO5)nc12 | 13.5% (active) |
| CC(C)CC1Nc2ncnc(N3CCN(c4ccccn4)CC3)c2N(Cc2ccccc2)C1=O (centres undefined) | 1.43% (inactive) |
| COc1ccc(C2CC(c3ccccc3OC(C)=O)=NN2C(=O)/C=C/c2ccccc2)cc1 (centres undefined) | 7.79% (active) |
| CC(C)CC(=O)NC(Nc1ccc([N+](=O)[O-])cc1)C(Cl)(Cl)Cl (centres undefined) | 6.29% (inactive) |
| CCOc1ccc(Br)cc1CNCCN1CCOCC1 | inactive |
| Cc1ccc(OCC(=O)Nc2cc(S(=O)(=O)N3CCCCC3)ccc2C)c([N+](=O)[O-])n1 | 3.06% (inactive) |
| COc1ccc(C(=O)N[C@H](C(=O)Nc2nc3c(s2)CCCC3)C(C)C)cc1 | 18.9% (active) |
| CCN(CC)S(=O)(=O)c1cc(NC(=O)COc2ccc(C#N)cc2OC)ccc1C | inactive |
| Cc1ccc(NC(=O)C(OC(=O)c2cc(C)oc2C)c2ccccc2)cc1 (centres undefined) | 18.4% (active) |
| N#C/C(=C\c1cccn1-c1ccccc1)C(=O)NC1CCCCC1 | 2.54% (inactive) |
| Cc1ccc(CNC(=O)c2ccc3c(c2)S(=O)(=O)c2ccccc2C3=O)o1 | inactive |
| COc1ccc(OCC(=O)N2c3ccccc3CCc3ccccc32)cc1 | inactive |
| Cc1ccc(NC(=O)c2cccs2)cc1S(=O)(=O)Nc1cccc(Cl)c1 | 7.68% (inactive) |

| Compound | CPE inhibition |
| --- | --- |
| Cc1ccc(S(=O)(=O)c2c(C(=O)c3ccccc3)cnc3cc4c(cc23)OCCO4)cc1 | 13.2% (active) |
| Cc1ccc(C)c(N(CC(=O)Nc2ccccc2C(=O)NCc2ccco2)S(=O)(=O)c2ccccc2)c1 | 0.06% (inactive) |
| O=C(/C=C/c1ccc(Cl)cc1Cl)N(Cc1ccc(Cl)cc1)C1CCS(=O)(=O)C1 (centres undefined) | 29.6% (active) |
| Cc1ccc(NC(=O)c2cc(S(=O)(=O)NCCc3ccccc3)ccc2F)cc1Cl | 2.79% (inactive) |
| O=C1C=C(c2cc(C(F)(F)F)cc(C(F)(F)F)c2)C[C@@H](c2ccc3c(c2)OCO3)C1 | 17.9% (active) |
| COC(C(=O)Nc1ccc(S(=O)(=O)Nc2cccc3ccccc23)cc1)c1ccccc1 (centres undefined) | 5.08% (inactive) |
| CN(C)/N=C/c1ccc(Sc2ccc([N+](=O)[O-])cc2[N+](=O)[O-])o1 | 2.35% (inactive) |
| COc1ccc(CCC(=O)OCC(=O)Nc2ccc(C)c(S(=O)(=O)N(C)C)c2)cc1 | 0.745% (inactive) |
| O=C(CCC(=O)N1CCN(S(=O)(=O)c2ccc(Cl)cc2)CC1)NCc1ccccc1 | 0.355% (inactive) |
| Cc1ccc(-c2nc(N)sc2CC(=O)OCC(=O)NCC2CCCO2)cc1 (centres undefined) | inactive |
| CCOc1cccc(C2NC(=S)NC(C)=C2C(=O)Nc2ccccc2)c1 (centres undefined) | 0.13% (inactive) |
| N=C1SC(c2ccccc2)C(=O)N1c1ncc(Cc2ccccc2)s1 (centres undefined) | 0.6% (inactive) |
| O=C1CC(c2ccc(Cl)cc2)SC(N(c2ccccc2)c2ccccc2)=N1 (centres undefined) | 23.9% (active) |
| CC1CCC(=NNc2ccc(C(F)(F)F)cc2[N+](=O)[O-])CC1 (centres undefined) | 0.085% (inactive) |
| Cc1ccc(-c2csc(N/N=C/c3ccco3)n2)c(C)c1 | inactive |
| CCC(C)NC(=O)Cn1c(COc2ccc(Cl)cc2Cl)nc2ccccc21 (centres undefined) | 13.4% (active) |
| CCCc1nc2c(c(=O)c3ccccc3n2C)c(=O)n1C1CCCCCC1 | inactive |
| O=S(=O)(NC1CCCCC1Sc1ncccn1)c1ccccc1 (centres undefined) | inactive |
| COc1ccc([C@@H]2[C@@H]3C(=O)N(C(C)(C)C)C(=O)[C@@H]3[C@]3(C)C(=O)N(c4cccc(Cl)c4)C(=O)N23)cc1 | 0.865% (inactive) |
